Screening data: PubChem BioAssay, National Center for Advancing Translational Sciences (NCATS)
TDP1 cell CPT – growth inhibition of DT40 Tdp1-/-;hTDP1 cells with camptothecin (screen for TDP1 inhibitors) | chicken DT40 Tdp1-/-;hTDP1 cells + 20 nM CPT, ATP luminescence, 48 h | Potency, µM (highest dose often 46.2 µM), without a hit: top-dose activity change, negative = growth inhibition, hits mostly inhibitors | actives 12% (n = 420,000) | AID 686979; also: potency is read from the fitted curve at half-maximal effect; % is scaled to controls: 0 for no effect and ±100 for the full control effect; nearly all actives have a fitted effect of over 55% in size
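Chicken DT40 Tdp1-/- cells stably complemented with human TDP1 were seeded at 400 cells/well in medium containing 20 nM camptothecin, exposed to pin-transferred compounds, and grown at 37 °C for at least 48 hr. Viability was read as ATP luminescence.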
BCR signal inh – chronic active BCR signaling inhibition; actives 0.05% (n = 340,000); Potency, µM (top dose mostly 46.1 µM), without a hit: at the highest dose activity change, negative = inhibition, most hits filed as inhibitors; ABC-DLBCL IkBa-CBG/CBR reporter, luminescence ratio, 4 h; AID 493014; active = well fitted inhibition curve with a large enough effect in the signal ratio, with a control signal flat, not every such curve was filed as active; inconclusive = small, poorly fitted or top-dose-only effect, or effect the other way, or a change in a side signal; the % refers to the signal ratio;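 also: potency is read from the fitted curve at half-maximal effect; plate controls were basal doxycycline-induced cells for no effect and cells given 10 µM MG132 for full effect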
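TMD8 ABC-DLBCL cells carrying doxycycline-inducible green luciferase fused to IkappaBalpha plus unfused red luciferase were exposed to compounds (up to 46 uM) for 4 hrs at 37C. Activity came from the overlap-corrected green/red luminescence ratio.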
MCF10A rerep – induces DNA re-replication in MCF 10a normal breast cells; MCF 10A DNA re-replication, Hoechst nuclear intensity, 48 h; Potency, µM (doses to about 46.1 µM), for inactives: top-dose activity, positive = re-replication, actives largely listed as activators; actives 2.9% (n = 350,000); AID 624296; also: potency is read from the fitted curve at half-maximal effect; % of control where 0% means no effect; nearly all actives have a fitted effect of over 50% in size
SW480 rereplic – DNA re-replication induction in SW480 cells | SW480 DNA re-replication, Hoechst DNA content imaging, 48 h | Potency, µM (highest dose often 46.1 µM), without a hit: top-dose re-replication activation, usual class: activators | actives 1.8% (n = 340,000); also: potency is read from the fitted curve at half-maximal effect; % of control where 0% means no effect; nearly all actives have a fitted effect of over 55% in size
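Readout is total intensity of Hoechst-stained nuclei, excited at 405 nm and collected at 500-530 nm. Compound treatment lasted 48 hr at 37 C in 5% CO2 before staining.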
IL1B secr inh – blocks inflammasome-driven IL-1 beta release; THP-1 LPS/ATP IL-1B secretion, AlphaLISA, 16 h; hits give low values; activity change, % at 57.5 µM; actives 4.7% (n = 360,000); AID 743279; in the data active = activity change below about -50%; inconclusive = mostly about -30% to -49%; also: % is scaled to controls: 0 for no effect and ±100 for the full control effect
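THP-1 cells pretreated 1 hr with compounds (up to 57.5 uM final), then stimulated with LPS (250 ng/mL final) plus ATP (1.25 mM final); secreted IL-1B measured by AlphaLISA after 16 hr, decreased signal indicating inhibition.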
TDP1 cell noCPT – qHTS for Inhibitors of human tyrosyl-DNA phosphodiesterase 1 (TDP1): qHTS in cells in absence of CPT; Potency, µM (titrated, usually from 46.2 µM), without a hit: at the highest dose activity change, negative = growth inhibition, usual class: inhibitors; actives 15% (n = 420,000); DT40 Tdp1-/- hTDP1 cells, no CPT, ATP luminescence, 48 h; also: potency is read from the fitted curve at half-maximal effect; % is scaled to controls: 0 for no effect and ±100 for the full control effect; nearly all actives have a fitted effect of over 55% in size
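Readout: luminescence from CellTiter-Glo after 30 min in the dark at RT. Cells: DT40 Tdp1-/- with stable hTDP1, 400/well. Exposure: compounds alone, ≥48 hr, 37 °C.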
Active calls of the source: *. Compounds with a hit are over-represented: about 19% of the library has one in this group of screens. Unless noted, calls follow the shape of the dose curve; as a rule, active = well fitted curve in the direction sought with a large enough effect; inconclusive = small, poorly fitted or top-dose-only effect, or another doubt; inactive = no such curve, though single readings can be large; an effect the other way counts as inactive or inconclusive.

`COc1ccc(CNc2ncccn2)cc1OC` gave TDP1 cell CPT -2.9%, BCR signal inh inconclusive, MCF10A rerep 1.1%, SW480 rereplic -9.1%, IL1B secr inh -0.2 and TDP1 cell noCPT -2.1%.
`CC(O)CNCCCOc1ccc(Cl)cc1C(C)(C)C` (stereo unspecified) gave TDP1 cell CPT 13µM*, BCR signal inh inconclusive, MCF10A rerep 10.8%, SW480 rereplic -17.2%, IL1B secr inh -65.5* and TDP1 cell noCPT 13µM*.
Screening CC(C)(C)NC(=O)Nc1nnc(SCC(=O)NC2CCCCC2)s1 returned TDP1 cell CPT inconclusive, BCR signal inh inconclusive, MCF10A rerep -4.6%, SW480 rereplic inconclusive, IL1B secr inh 9.4 and TDP1 cell noCPT inconclusive.
For CCOc1cc(C2Nc3ccccc3C(=O)N2Cc2ccco2)ccc1OCc1ccccc1Cl (stereo unspecified) the results were TDP1 cell CPT 10µM* and TDP1 cell noCPT 3.55µM*.
`O=C(OC1CC2CC1[C@H]1CCCCN1C2=O)N1CCC(c2ccccc2)CC1` (stereo partly specified) gave TDP1 cell CPT inconclusive, IL1B secr inh 22.9 and TDP1 cell noCPT 16.4µM*.
Screening COc1ccc(S(=O)(=O)N2CCOCC2)cc1NC(=O)COC(=O)c1[nH]c(C)c(C(C)=O)c1C returned TDP1 cell CPT -14.3%, BCR signal inh -17.0%, MCF10A rerep 11.9%, SW480 rereplic 6.2%, IL1B secr inh 31.3 and TDP1 cell noCPT -16.2%.
`c1ccc(CN2CCC(Nc3nc(-c4cccs4)nc4ccccc34)CC2)cc1` gave TDP1 cell CPT 8.2µM*, BCR signal inh inconclusive, MCF10A rerep inconclusive, SW480 rereplic 1.1%, IL1B secr inh -64.2* and TDP1 cell noCPT 18.4µM*.
Screening C=CCNc1nc(NCCOc2ccccc2Cl)c2sc(-c3ccccc3)cc2n1 returned TDP1 cell CPT 14.6µM*, IL1B secr inh -110.9* and TDP1 cell noCPT 14.6µM*.
`CCCCC[C@@H]1C=C(C(=O)O)[C@H](c2ccc3c(c2)OCO3)N1S(=O)(=O)c1ccc(C)cc1` gave TDP1 cell CPT 14.1%, BCR signal inh 2.2%, MCF10A rerep 1.6%, SW480 rereplic 11.2%, IL1B secr inh 49.5 and TDP1 cell noCPT -7.2%.
For Cc1ccc([C@H]2C(C(=O)O)=CC[C@@H](c3ccc(C)cc3)N2S(=O)(=O)c2ccc(C)cc2)cc1 the results were TDP1 cell CPT -3.5%, BCR signal inh -0.1%, MCF10A rerep -1.0%, SW480 rereplic 0.7%, IL1B secr inh -21.5 and TDP1 cell noCPT -10.2%.
Screening O=C(Nc1ccc(Cl)cc1)C1Cc2c(-c3cccc(F)c3)ccnc2O1 (stereo unspecified) returned TDP1 cell CPT inconclusive, IL1B secr inh -63.8* and TDP1 cell noCPT 18.4µM*.
Screening O=S(=O)(c1ccc(Br)cc1F)N1CCC(O)CC1 returned TDP1 cell CPT 2.8%, MCF10A rerep 14.0%, SW480 rereplic -50.4%, IL1B secr inh -7.4 and TDP1 cell noCPT -9.0%.
CCOC(=S)SCC(=O)Nc1nc(C)c(C)s1 was read as TDP1 cell CPT 16.4µM*, BCR signal inh inconclusive, MCF10A rerep 18.4µM*, SW480 rereplic 104.0%, IL1B secr inh -7.1 and TDP1 cell noCPT 20.6µM*.
